Inconclusive results are not listed. Active and inactive are the calls of the source. Unless noted, the call rests on the fitted dose curve; in most records, active means well fitted curve in either direction with a large enough effect (not every such curve was filed as active); inconclusive means small, poorly fitted or top-dose-only effect, or another doubt; inactive means flat fitted curve, though single readings scatter.
Assays:
[1] = target: Lysosomal acid glucosylceramidase (Homo sapiens) (UniProt P04062); experiment: Glucocerebrosidase-p2 (AID 348; in the data active means potency below about 10 µM; further: potency means the concentration at half of the fitted maximal effect); conditions: purified GBA, blue fluorogenic substrate, 40 min
Chain of Lysosomal acid glucosylceramidase (Homo sapiens) (P04062 whole entry, looked up): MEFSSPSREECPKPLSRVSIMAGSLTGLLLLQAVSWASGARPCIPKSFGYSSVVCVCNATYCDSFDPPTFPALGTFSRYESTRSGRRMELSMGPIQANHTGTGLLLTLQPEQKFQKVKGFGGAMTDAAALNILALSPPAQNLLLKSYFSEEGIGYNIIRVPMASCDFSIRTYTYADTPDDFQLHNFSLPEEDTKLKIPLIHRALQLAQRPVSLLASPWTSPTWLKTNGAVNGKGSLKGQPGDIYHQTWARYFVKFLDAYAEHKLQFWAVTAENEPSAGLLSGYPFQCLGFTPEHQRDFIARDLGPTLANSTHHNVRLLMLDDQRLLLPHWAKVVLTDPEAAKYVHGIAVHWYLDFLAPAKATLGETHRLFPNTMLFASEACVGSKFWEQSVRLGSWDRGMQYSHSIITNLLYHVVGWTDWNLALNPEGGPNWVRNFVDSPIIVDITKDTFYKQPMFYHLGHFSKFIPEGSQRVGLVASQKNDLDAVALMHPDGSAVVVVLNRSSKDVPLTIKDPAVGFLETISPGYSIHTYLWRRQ
Outline: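 Normal human glucocerebrosidase (0.2 nM) with blue fluorogenic substrate (80 uM final) in citrate/phosphate pH 5.9 with 10mM sodium taurocholate, 0.01% tween-20; 40 min RT, NaOH/glycine stop; fluorescence Ex 365/Em 440; AC50 from a titration from 0.6 nM upwards.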

[2] = AP1 Signaling Pathway (AID 357); conditions: ME-180 AP-1-bla reporter, EGF-induced, beta-lactamase ratio, 5 h; at 7.69 µM (top of the series) unless noted;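 further: ME-180 reporter cells stimulated with EGF at its EC50 level; on the % scale 0 is the no-effect control and ±100 the full control effect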
Outline: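 Modulation of EGF-driven AP-1 transcription was assessed with a beta-lactamase reporter in ME-180 cells. Compound and EC50 EGF were co-incubated 5 hours at 37 °C before 2.5-hour CCF4 loading at room temperature and dual-emission reading.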

[3] = target: Cytochrome P450 1A2 (Homo sapiens) (UniProt P05177); experiment: p450-cyp1a2 (AID 410; calls by dose curve; further: potency means the concentration at half of the fitted maximal effect;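 on activity change, negative = inhibition: -100% = full effect of reference inhibitor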); conditions: recombinant CYP1A2, luciferin-ME demethylation, luminescence; series mostly up to 57 µM
Chain of Cytochrome P450 1A2 (Homo sapiens) (P05177 whole entry, looked up): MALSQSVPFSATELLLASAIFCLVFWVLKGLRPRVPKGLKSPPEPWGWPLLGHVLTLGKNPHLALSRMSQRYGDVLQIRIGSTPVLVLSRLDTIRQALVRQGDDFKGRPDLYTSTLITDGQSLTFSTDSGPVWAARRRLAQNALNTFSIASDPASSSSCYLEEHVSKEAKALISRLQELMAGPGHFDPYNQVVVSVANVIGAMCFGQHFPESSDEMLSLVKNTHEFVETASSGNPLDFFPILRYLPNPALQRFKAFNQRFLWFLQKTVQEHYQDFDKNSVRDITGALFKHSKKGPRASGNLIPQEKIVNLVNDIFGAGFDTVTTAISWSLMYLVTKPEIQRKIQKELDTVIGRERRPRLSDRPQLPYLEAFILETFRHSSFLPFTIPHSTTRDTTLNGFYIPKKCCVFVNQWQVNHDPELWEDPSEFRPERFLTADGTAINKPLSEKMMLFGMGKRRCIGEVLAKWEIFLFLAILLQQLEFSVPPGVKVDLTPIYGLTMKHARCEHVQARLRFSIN
Outline: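 20nM CYP1A2, 100uM Luciferin-ME (=Km), 100mM KPO4; cpd 10 min RT; +NADPH regen, 60 min RT; stop/detect 20 min; luminescence. Normalized to furafylline 57 uM = full inhibition.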

[4] = NFAT Signaling Pathway (AID 444); conditions: Jurkat NFAT-bla M1, carbachol, beta-lactamase ratio, 5 h; at 7.69 µM (top of the series) unless noted;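 further: carbachol stimulus at about its EC50 of 1 µM final; on the % scale 0 is the no-effect control and ±100 the full control effect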
Outline: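 Jurkat cells carrying an NFAT-driven β-lactamase reporter and co-transfected muscarinic M1 receptor were treated with compound plus carbachol (1 uM final, an EC50 level) for 5 h at 37 °C. CCF4 loading followed for 1 h at RT; 460/530 nm ratio gave %activity.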

[5] = Stat Signaling Pathway (AID 446); conditions: ME-180 (cervical carcinoma) SIE beta-lactamase reporter, IL-6 stimulated, 5 h; at 7.69 µM (top of the series) unless noted;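 further: ME-180 cervical cancer cells given 40 pM IL-6 alongside compound; SIE-controlled beta-lactamase reporter measured as 460/530 nm FRET emission ratio; on the % scale 0 is the no-effect control and ±100 the full control effect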
Outline: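 Emission at 460 and 530 nm (excitation 405 nm) reports SIE-controlled beta-lactamase in ME-180 cells. Cells received compound with 40 pM IL-6 for 5 hrs at 37 C; data scaled between 300 pM IL-6 and 125 nM JAK-inhibitor controls.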

[6] = target: Glucocorticoid receptor (Homo sapiens) (UniProt P04150); experiment: GR-GFP Redistribution (AID 450;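 active means compounds whose dose series gives a full or clear partial fitted curve of increased nuclear translocation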; further: potency means the concentration at half of the fitted maximal effect); conditions: U2OS GR-GFP nuclear translocation, laser cytometry, 2 h
Chain of Glucocorticoid receptor (Homo sapiens) (P04150 whole entry, looked up, the tested form may be a part): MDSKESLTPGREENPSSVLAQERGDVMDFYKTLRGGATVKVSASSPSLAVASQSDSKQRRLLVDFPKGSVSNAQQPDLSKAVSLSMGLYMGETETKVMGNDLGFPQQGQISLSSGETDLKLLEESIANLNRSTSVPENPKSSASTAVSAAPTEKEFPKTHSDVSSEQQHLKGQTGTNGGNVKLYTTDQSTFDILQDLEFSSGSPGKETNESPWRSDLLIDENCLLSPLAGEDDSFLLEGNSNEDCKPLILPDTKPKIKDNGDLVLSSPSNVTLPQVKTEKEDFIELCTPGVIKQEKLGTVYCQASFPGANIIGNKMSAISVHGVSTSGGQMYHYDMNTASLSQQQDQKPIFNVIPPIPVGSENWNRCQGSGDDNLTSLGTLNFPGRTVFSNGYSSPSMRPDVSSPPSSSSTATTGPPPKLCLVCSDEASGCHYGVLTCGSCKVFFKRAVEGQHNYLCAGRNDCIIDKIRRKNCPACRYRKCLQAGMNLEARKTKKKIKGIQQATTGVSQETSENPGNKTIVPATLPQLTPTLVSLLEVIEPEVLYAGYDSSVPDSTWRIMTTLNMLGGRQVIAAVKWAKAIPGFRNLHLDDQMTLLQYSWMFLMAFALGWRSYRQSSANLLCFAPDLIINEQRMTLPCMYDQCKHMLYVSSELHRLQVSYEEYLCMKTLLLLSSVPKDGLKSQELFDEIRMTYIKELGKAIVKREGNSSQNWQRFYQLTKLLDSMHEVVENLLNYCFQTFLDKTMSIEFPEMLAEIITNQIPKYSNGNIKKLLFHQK

[7] = target: Glucocorticoid receptor (Homo sapiens) (UniProt P04150); experiment: GR-EFC Redistribution (AID 451; calls by dose curve; further: potency means the concentration at half of the fitted maximal effect); conditions: CHO-K1 GR-EFC translocation, beta-gal luminescence, 2 h
Outline: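 CHO-K1 cells stably expressing nuclear-localized β-gal enzyme acceptor and GR fused C-terminally to the enzyme donor fragment; ligand-driven nuclear translocation restores β-gal by complementation. Compounds titrated up to 46 uM final, 2 h at 37 °C; luminescence read.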

[8] = target: Mitogen-activated protein kinase 10 (Mus musculus) (UniProt Q61831); experiment: JNK3 AlphaScreen Assay (AID 530); conditions: JNK3 lysate, c-Jun phosphorylation; series mostly up to 57.1 µM;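 further: kinase came from lysate of stimulated human HepG2 cells; signal reports phosphorylation of biotinylated GST-cJun 1-79 at Ser73 with 10 µM ATP; on the % scale 0 is the no-effect control and ±100 the full control effect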
Outline: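 Biotinylated GST-cJun(1-79) served as substrate for JNK3 in HepG2 lysates stimulated with IL-1beta and TNF-alpha. ATP was 10 uM final, pH 7.6. Ser73 phosphorylation was quantified by AlphaScreen (680 nm excitation).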

[9] = target: 3',5'-cyclic-AMP phosphodiesterase 4B (Homo sapiens) (UniProt Q07343); experiment: qHTS Assay for Inhibitors of PDE-IV (AID 607; active means well fitted activation curve with a large enough effect in the main read-out, with a control signal flat, not every such curve was filed as active; further: % of control where 0% means no effect); conditions: HEK293 ACTOne CNG channel cells, membrane potential fluorescence; series mostly up to 22.9 µM
Chain of 3',5'-cyclic-AMP phosphodiesterase 4B (Homo sapiens) (Q07343 whole entry, looked up): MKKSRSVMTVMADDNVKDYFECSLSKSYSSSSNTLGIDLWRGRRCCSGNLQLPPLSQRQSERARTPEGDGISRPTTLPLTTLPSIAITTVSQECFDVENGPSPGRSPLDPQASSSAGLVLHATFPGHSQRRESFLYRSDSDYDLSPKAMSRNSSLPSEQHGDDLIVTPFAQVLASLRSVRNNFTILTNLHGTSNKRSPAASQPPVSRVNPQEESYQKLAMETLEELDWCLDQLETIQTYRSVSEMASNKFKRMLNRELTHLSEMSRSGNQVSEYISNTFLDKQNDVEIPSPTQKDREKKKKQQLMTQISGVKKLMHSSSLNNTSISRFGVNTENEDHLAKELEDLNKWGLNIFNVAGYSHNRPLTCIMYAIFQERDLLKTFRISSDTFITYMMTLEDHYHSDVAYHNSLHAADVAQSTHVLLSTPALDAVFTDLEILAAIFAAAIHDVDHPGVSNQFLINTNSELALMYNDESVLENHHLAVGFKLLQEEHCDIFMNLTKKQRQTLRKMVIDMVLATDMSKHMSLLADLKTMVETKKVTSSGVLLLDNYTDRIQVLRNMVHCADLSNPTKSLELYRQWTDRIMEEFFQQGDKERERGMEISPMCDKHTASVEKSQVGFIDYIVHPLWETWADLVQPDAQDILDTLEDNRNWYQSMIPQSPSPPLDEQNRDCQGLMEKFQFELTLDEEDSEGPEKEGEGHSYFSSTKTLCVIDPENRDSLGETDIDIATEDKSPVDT
Outline: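 The readout is membrane depolarisation from a cAMP-sensing CNG channel, detected with a potential dye at ex 535/em 590. Cells were HEK293-derived (endogenous PDE-IV) at 1000 cells/well, titrated up to 22.9 uM final.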

[10] = target: Cytochrome P450 3A4 (Homo sapiens) (UniProt P08684); experiment: qHTS Assay for Activators of Cytochrome P450 3A4 (AID 885; active means well fitted curve in the direction sought with a large enough effect; an effect the other way counts as inactive or inconclusive; further: nearly all actives have a fitted effect of over 65% in size); conditions: recombinant CYP3A4, Luciferin-PPXE luminescence, 60 min; series mostly up to 57.1 µM
Chain of Cytochrome P450 3A4 (Homo sapiens) (P08684 whole entry, looked up): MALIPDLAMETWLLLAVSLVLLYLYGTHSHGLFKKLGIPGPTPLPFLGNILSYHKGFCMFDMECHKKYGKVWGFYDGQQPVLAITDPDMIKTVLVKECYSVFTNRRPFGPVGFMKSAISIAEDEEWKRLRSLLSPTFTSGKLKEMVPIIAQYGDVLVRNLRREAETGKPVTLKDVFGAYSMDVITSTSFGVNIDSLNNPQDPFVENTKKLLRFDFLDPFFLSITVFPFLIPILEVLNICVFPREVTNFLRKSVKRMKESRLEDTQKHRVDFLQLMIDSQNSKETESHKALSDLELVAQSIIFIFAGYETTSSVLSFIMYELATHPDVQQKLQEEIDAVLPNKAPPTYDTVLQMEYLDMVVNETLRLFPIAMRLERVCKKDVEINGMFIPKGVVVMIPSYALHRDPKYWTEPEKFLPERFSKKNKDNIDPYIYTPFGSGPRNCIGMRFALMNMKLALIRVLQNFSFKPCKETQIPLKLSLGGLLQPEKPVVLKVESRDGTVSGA
Outline: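 Activators are scored by enhanced luminescence from CYP3A4 conversion of luciferin-PPXE (25uM, equal to KM) to luciferin, after 60 min at RT with an NADPH-regenerating system.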

[11] = qHTS Assay for Lipid Storage Modulators (AID 1519; calls by dose curve); conditions: Drosophila S3 cells, BODIPY lipid droplet/cell ratio, laser cytometry, cells loaded with oleic acid; for activity change, negative = inhibition: at 57.5 µM (top of the series)
Outline: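 Cells seeded at 5,000 per well were treated with compounds over a concentration series and loaded with oleic acid (400 uM, as added). Lipid droplet fluorescence (488 nm excitation, 500-530 nm channel) was read by laser-scanning cytometry and normalized to 20 uM Triacsin C.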

[12] = Primary qHTS for small molecule stabilizers of the endoplasmic reticulum resident proteome: Secreted ER Calcium Modulated Protein (SERCaMP) assay (AID 1508630; active means well fitted curve in the direction sought with a large enough effect; an effect the other way counts as inactive or inconclusive; further: on the % scale 0 is the no-effect control and ±100 the full control effect); conditions: SH-SY5Y GLuc-SERCaMP (Gaussia luciferase released on ER calcium loss) secretion, thapsigargin, luminescence; series mostly up to 38.4 µM
Outline: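 The SH-SY5Y reporter protocol was run at 3 concentrations up to 38.3 uM (primary) or 11 concentrations (follow-up): 16 h compound, 100 nM thapsigargin for 4 h, then extracellular luciferase luminescence.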

[13] = target: Cytochrome P450 2C9 (Homo sapiens) (UniProt P11712); experiment: qHTS Assay for Inhibitors and Substrates of Cytochrome P450 2C9 (AID 883; active means well fitted curve in the direction sought with a large enough effect; an effect the other way counts as inactive or inconclusive; further: potency means the concentration at half of the fitted maximal effect; nearly all actives have a fitted effect of over 60% in size); conditions: recombinant CYP2C9, luciferin-H luminescence, 60 min; series mostly up to 57.1 µM
Chain of Cytochrome P450 2C9 (Homo sapiens) (P11712 whole entry, looked up): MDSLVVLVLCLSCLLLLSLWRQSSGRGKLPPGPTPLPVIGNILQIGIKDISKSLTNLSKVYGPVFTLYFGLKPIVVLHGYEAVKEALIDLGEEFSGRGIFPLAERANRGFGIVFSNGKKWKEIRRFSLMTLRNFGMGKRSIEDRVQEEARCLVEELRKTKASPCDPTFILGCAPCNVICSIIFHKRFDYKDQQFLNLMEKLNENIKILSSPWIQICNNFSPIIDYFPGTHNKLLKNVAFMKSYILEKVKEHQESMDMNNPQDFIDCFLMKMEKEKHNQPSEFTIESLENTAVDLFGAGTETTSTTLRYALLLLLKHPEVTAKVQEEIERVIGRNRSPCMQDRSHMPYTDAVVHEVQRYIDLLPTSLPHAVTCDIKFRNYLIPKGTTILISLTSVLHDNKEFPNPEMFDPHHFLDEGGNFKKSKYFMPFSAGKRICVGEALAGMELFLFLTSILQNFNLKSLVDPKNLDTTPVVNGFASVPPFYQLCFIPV
Outline: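 Human CYP2C9 (10nM) hydroxylated Luciferin-H (100uM, at its KM) to luciferin in 25mM KPO4. Compound was preincubated 10 min at 37C, then NADPH regeneration started a 60 min reaction at 37C. Luminescence was read after detection reagent, normalized to 57uM sulphaphenazole.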

[14] = target: Cytochrome P450 3A4 (Homo sapiens) (UniProt P08684); experiment: qHTS Assay for Inhibitors and Substrates of Cytochrome P450 3A4 (AID 884; active means well fitted curve in the direction sought with a large enough effect; an effect the other way counts as inactive or inconclusive; further: potency means the concentration at half of the fitted maximal effect; nearly all actives have a fitted effect of over 50% in size); conditions: recombinant CYP3A4, Luciferin-PPXE luminescence; series mostly up to 57.1 µM
Outline: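 Luminescent readout of luciferin produced by CYP3A4 (20 nM) dealkylation of Luciferin-PPXE, 25 uM (its KM). NADPH-driven reaction ran 60 min at RT after 10 min compound preincubation; data scaled to 57 uM ketoconazole as 100% inhibition.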

[15] = target: Cytochrome P450 2C19 (Homo sapiens) (UniProt P33261); experiment: qHTS Assay for Inhibitors and Substrates of Cytochrome P450 2C19 (AID 899; active means well fitted curve in the direction sought with a large enough effect; an effect the other way counts as inactive or inconclusive; further: potency means the concentration at half of the fitted maximal effect; nearly all actives have a fitted effect of over 60% in size); conditions: recombinant CYP2C19, luciferin-H EGE luminescence; series mostly up to 57.1 µM
Chain of Cytochrome P450 2C19 (Homo sapiens) (P33261 whole entry, looked up): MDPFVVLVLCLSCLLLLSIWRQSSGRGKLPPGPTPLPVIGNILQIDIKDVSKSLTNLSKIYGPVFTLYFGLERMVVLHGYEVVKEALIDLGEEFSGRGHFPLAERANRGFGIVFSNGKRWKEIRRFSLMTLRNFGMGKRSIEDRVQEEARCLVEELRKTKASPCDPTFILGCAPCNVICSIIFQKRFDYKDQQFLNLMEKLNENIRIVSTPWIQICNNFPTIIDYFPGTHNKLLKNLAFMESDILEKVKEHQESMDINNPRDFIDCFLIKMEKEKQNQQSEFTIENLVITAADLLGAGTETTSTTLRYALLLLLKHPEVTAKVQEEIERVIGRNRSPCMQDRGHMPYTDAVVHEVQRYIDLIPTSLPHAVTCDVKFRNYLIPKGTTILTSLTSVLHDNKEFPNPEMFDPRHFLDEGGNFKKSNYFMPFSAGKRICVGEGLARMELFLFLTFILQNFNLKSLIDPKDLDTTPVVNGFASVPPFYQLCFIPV
Outline: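 Human CYP2C19 (5nM) with Luciferin-H EGE at 10uM (its KM) in 50mM KPO4 was preincubated with compound for 10 min at 37C. NADPH regeneration started a 60 min 37C reaction. Luciferin was read by luminescence, normalized to 57uM ketoconazole.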

[16] = Confirmation and Secondary Assay for Modulators of Hemoglobin Beta Chain Splicing at IVS2 654 locus (AID 910; active means well fitted curve in the direction sought with a large enough effect; an effect the other way counts as inactive or inconclusive;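 further: per-well total GFP intensity by laser scanning cytometry after 2-day treatment; % of control where 0% means no effect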); conditions: HeLa EGFP-654 splicing reporter, GFP fluorescence, 48 h; series mostly up to 38.3 µM
Outline: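 HeLa cells stably carrying EGFP interrupted by mutant beta-globin IVS2-654 intron (CMV-driven) were treated with compound for 2 days at 37C; corrected splicing was scored as total peak GFP intensity per well (488 nm excitation, 500-520 nm emission).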

[17] = Confirmation and Secondary Assay for Modulators of Hemoglobin Beta Chain Splicing at IVS2 705 locus (AID 930; active means well fitted curve in the direction sought with a large enough effect; an effect the other way counts as inactive or inconclusive;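 further: HeLa cells stably expressing the EGFP-705 splicing reporter; % of control where 0% means no effect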); conditions: HeLa EGFP-705 splicing reporter, GFP fluorescence, 48 h; series mostly up to 38.3 µM
Outline: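 Restored EGFP fluorescence after 2-day compound exposure reports splicing correction in IVS2-705 EGFP reporter HeLa cells; positive control was 500 nM splice-blocking PNA oligo. Signal measured as well total peak GFP intensity (488 nm excitation).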

[18] = target: Ubiquitin carboxyl-terminal hydrolase 1 (Homo sapiens) (UniProt O94782); experiment: Inhibitors of USP1/UAF1: Pilot qHTS (AID 504865; active means well fitted curve in the direction sought with a large enough effect; an effect the other way counts as inactive or inconclusive;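 further: rhodamine fluorescence freed from ubiquitin-rhodamine substrate followed over time; top concentration of the series differs between compounds; on the % scale 0 is the no-effect control and ±100 the full control effect; nearly all actives have a fitted effect of over 35% in size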); conditions: purified USP1/UAF1, Ub-rhodamine cleavage fluorescence; series mostly up to 54.9 µM
Chain of Ubiquitin carboxyl-terminal hydrolase 1 (Homo sapiens) (O94782 whole entry, looked up): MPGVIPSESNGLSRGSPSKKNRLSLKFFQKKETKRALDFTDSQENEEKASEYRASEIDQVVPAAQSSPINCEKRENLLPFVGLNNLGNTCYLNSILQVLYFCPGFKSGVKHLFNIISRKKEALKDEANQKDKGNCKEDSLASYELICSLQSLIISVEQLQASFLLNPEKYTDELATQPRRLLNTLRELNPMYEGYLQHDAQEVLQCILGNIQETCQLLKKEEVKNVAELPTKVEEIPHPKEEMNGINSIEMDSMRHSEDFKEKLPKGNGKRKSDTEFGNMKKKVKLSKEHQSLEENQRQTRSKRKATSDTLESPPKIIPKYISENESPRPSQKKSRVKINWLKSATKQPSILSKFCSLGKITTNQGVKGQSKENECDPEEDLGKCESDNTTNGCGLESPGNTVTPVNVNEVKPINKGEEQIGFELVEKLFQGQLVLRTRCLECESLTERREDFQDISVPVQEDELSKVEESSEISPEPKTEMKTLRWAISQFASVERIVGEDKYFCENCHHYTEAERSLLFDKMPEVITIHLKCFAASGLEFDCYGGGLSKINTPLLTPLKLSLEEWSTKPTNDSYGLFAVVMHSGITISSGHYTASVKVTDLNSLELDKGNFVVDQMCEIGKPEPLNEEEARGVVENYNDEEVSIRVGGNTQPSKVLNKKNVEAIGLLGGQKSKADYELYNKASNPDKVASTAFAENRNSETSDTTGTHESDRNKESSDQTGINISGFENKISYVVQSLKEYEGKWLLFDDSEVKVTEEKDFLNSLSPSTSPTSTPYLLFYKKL
Outline: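 Enzyme-free wells gave the negative control, while test wells held 1nM USP1/UAF1 preincubated with compound for 15 min at room temperature. Ub-Rho at 150nM final started the reaction, and fluorescence at 480/540 nm was recorded kinetically.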

[19] = measured here: cell count channel max response
[20] = measured here: lipid channel max response

Compound	Potency [1]	activity change, negative = inhibition [2]	Potency [3]	activity change, negative = inhibition [4]	activity, negative = inhibition [5]	Potency [6]	Potency [7]	outcome [8]	Potency [9]	Potency [10]	activity change, negative = inhibition [11]	max response [11, 19]	max response [11, 20]	Potency [12]	Potency [13]	Potency [14]	Potency [15]	outcome [16]	outcome [17]	Potency [18]
COc1ncc2nc(-c3cc(F)cc(F)c3)c(=O)n(CCC#N)c2n1	> 11.4 µM (inactive)	2.61% (inactive)	6.31 µM (active)	-5.52% (inactive)	-7.47% (inactive)	> 9.22 µM (inactive)	> 46 µM (inactive)	inactive	inactive	inactive	5.74% (inactive)	17.3%	25.6%	inactive	–	–	–	–	–	–
COc1ccccc1CCn1c(=O)c(-c2cc(F)cc(F)c2)nc2cncnc21	> 11.4 µM (inactive)	-3.28% (inactive)	1.58 µM (active)	-7.47% (inactive)	13% (inactive)	> 9.22 µM (inactive)	> 46 µM (inactive)	inactive	–	inactive	6.22% (inactive)	-2.09%	2.22%	inactive	1.58 µM (active)	0.398 µM (active)	1.58 µM (active)	–	–	–
CN(C)c1ccc(-c2ccc3ncnc(N4CCNCC4)c3c2)cc1	> 11.4 µM (inactive)	5.26% (inactive)	2.51 µM (active)	-13.1% (inactive)	5.8% (inactive)	> 46 µM (inactive)	> 46 µM (inactive)	inactive	inactive	inactive	7.34% (inactive)	-3.08%	4.85%	inactive	–	–	–	inactive	inactive	–
COc1ccc2[nH]cc(CCNc3cc(-c4ccccc4C(F)(F)F)ncn3)c2c1	> 11.4 µM (inactive)	-26.7% (inactive)	10 µM (active)	14% (inactive)	0.643% (inactive)	> 46 µM (inactive)	> 46 µM (inactive)	–	inactive	inactive	6.48% (inactive)	-3.31%	0.275%	inactive	–	5.01 µM (active)	–	inactive	inactive	–
COCCNc1ccnc(-c2ccccc2CN(C)C)n1	> 11.4 µM (inactive)	3.13% (inactive)	5.01 µM (active)	-0.192% (inactive)	11.3% (inactive)	–	> 46 µM (inactive)	inactive	–	–	1.95% (inactive)	-5.81%	7.72%	inactive	–	–	–	inactive	inactive	inactive
O=C(c1cnccn1)N1CCC2(CCN(Cc3nccs3)CC2)CC1	> 11.4 µM (inactive)	2.79% (inactive)	inactive	9.93% (inactive)	3.3% (inactive)	–	> 46 µM (inactive)	inactive	inactive	–	2.95% (inactive)	-0.576%	4.52%	inactive	–	–	–	–	–	–

Source: PubChem BioAssay (NCATS)
